# From ChEMBL document CHEMBL4808148, “HDAC6 screening dataset using tau-based substrate in an enzymatic assay yields selective inhibitors and activators” (2021)
# Screen size: about 5,600 compounds; about 390 (7%) showed an effect of 50% or more. The full list was thinned out, with strong results kept by preference. Residues, ends and D or L forms follow the SMILES beside them. *: point of attachment. PhAc = O=C(Cc1ccccc1)*
# Molecular target: T1, Protein deacetylase HDAC6 (Homo sapiens) (UniProt Q9UBN7)
# T1 sequence (whole entry): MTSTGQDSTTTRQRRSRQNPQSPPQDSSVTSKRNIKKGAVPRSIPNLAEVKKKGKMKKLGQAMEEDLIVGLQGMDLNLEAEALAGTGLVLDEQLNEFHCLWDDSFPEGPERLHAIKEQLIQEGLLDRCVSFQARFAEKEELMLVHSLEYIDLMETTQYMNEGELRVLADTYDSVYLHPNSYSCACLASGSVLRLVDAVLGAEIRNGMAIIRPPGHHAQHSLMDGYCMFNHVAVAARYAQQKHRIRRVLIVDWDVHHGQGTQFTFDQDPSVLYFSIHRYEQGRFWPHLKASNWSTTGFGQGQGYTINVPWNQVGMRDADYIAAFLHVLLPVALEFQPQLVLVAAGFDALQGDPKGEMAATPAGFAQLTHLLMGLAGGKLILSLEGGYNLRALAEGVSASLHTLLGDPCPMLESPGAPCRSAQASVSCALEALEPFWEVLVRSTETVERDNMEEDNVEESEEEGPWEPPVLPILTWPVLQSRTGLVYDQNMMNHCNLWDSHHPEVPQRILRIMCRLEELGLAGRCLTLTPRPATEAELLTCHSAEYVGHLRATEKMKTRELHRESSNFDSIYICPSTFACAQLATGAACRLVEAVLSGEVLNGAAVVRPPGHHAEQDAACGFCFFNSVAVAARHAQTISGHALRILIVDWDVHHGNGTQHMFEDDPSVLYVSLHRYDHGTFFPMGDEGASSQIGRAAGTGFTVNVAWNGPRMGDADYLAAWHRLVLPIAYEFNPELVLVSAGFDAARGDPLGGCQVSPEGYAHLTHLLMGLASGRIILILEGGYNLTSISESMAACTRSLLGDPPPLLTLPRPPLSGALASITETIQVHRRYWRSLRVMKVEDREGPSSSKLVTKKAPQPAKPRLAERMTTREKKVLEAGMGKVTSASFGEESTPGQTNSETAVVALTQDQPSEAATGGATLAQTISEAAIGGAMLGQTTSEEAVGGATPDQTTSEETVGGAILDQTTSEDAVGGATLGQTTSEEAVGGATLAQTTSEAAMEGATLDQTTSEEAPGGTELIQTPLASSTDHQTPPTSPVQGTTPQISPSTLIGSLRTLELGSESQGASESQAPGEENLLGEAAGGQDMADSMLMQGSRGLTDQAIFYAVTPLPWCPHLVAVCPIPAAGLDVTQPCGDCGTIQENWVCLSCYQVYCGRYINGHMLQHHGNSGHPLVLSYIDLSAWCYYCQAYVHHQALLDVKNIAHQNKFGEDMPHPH
# Conditions: at 10 µM
row,SMILES,inhibition [%]
1,O=C(Nc1ccc(Cl)cc1)Nc1ccc(Cl)c(Cl)c1,52.2
2,N=C(Nc1ccccc1)Nc1ccccc1,15.5
3,CCOCOC[C@H](C[C@H](C)C(=O)NO)NC(=O)c1ccc(Oc2ccccc2)cc1,25.9
4,O=C(Nc1cc(C(F)(F)F)cc(C(F)(F)F)c1)Nc1c(Br)cc(Br)cc1-c1nnn[nH]1,0.45
5,OC[C@H]1O[C@H](O)C[C@@H](O)[C@@H]1O,-3.53
6,Cn1c(/C=C/C(=O)NO)ccc1/C=C/C(=O)c1cccc(F)c1,98.6
7,C[C@]12CC[C@H]3C(=CCc4cc(O)ccc43)[C@@H]1CCC2=O,53.8
8,Cc1cc(/C=c2/sc3nc4ccccc4n3c2=O)c(C)n1-c1ccccc1,-0.72
9,Nc1nccc(Oc2ccc(NC(=O)c3cn(COP(=O)(O)O)cc(-c4ccc(F)cc4)c3=O)cc2F)c1Cl,21.9
10,CC[C@H]1[C@@H](O)[C@@H]2[C@H](CC[C@]3(C)[C@@H]([C@H](C)CCOS(=O)(=O)O)CC[C@@H]23)[C@@]2(C)CC[C@@H](O)C[C@@H]12,-1.78
11,CN(C)CCOc1ccc(/C(=C(/CCCl)c2ccccc2)c2ccccc2)cc1,33.5
12,CCOC(=O)CNC(=O)[C@@H]1CCCN1C(=O)Cc1ccccc1 (PhAc-Pro-Gly-OEt),4.19
13,CCN(CC)CCNC(=O)c1ccccc1I,13.2
14,Nc1ncnc2c1ncn2[C@@H]1O[C@H](COP(=O)(O)OP(=O)(O)OP(=O)(O)O)[C@@H](O)[C@H]1O,-7.9
15,C[S+](CC[C@H](N)C(=O)[O-])C[C@H]1O[C@@H](n2cnc3c(N)ncnc32)[C@H](O)[C@@H]1O (some centres not stated),5.35
16,CNC(C)CC1CCCCC1 (configuration not stated),-3.99
17,COc1ccc2nc3c(c(N)c2c1)CCCC3,14.7
18,Cc1cc(OCc2nc(-c3ccccc3Cl)cs2)ccc1OCC(=O)O,33.8
19,COc1cc(C(=O)c2c(C)oc3c(O)c(OC)ccc23)cc(OC)c1OC,31.9
20,CCOC(=O)C1=C(N)Oc2ccc(Br)cc2C1C(C#N)C(=O)OCC (configuration not stated),27.8
21,COC(=O)[C@H](CC(C)C)NC(=O)[C@H](N)CC(C)C,10.2
22,COc1cc(OC)c(/C=C2/C(=O)Nc3ccccc32)c(OC)c1,-6
23,O=C(Nc1ccc(Br)cc1)c1cc(Br)cc(Br)c1O,100
24,O=C(/C=C/c1cccc(F)c1)NC1CC1,52.8

row,SMILES,inhibition [%]
1,O=C(O)CCCCCCCCCCCCCCc1ccc(I)cc1,21.6
2,CC(C)CN(C[C@@H](OP(=O)(O)O)[C@H](Cc1ccccc1)NC(=O)O[C@H]1CCOC1)S(=O)(=O)c1ccc(N)cc1,7.63
3,C=C1/C(=C\C=C2/CCC[C@]3(C)[C@@H]([C@H](C)/C=C/[C@H](C)C(C)(C)O)CC[C@@H]23)C[C@@H](O)C[C@@H]1O,-3.96
4,O=c1c(O)c(-c2ccc(O)c(O)c2)oc2cc(O)cc(O)c12,98.5
5,COc1ccc(C(=O)CCC(=O)O)c2ccccc12,0.61
6,CC1(C)[C@H]2CC[C@@]1(C)[C@H](O)[C@@H]2O (racemic),31.2
7,C=CC(=O)N1CCC[C@@H](n2nc(-c3ccc(Oc4ccccc4)cc3)c3c(N)ncnc32)C1,73
8,CC1(O)C(O)C(CO)OC1n1ccc(N)nc1=O (configuration not stated),50.8
9,C[C@H](CCC(=O)O)[C@H]1CC[C@H]2[C@@H]3CC[C@@H]4C[C@H](O)CC[C@]4(C)[C@H]3CC[C@]12C,-5.26
10,CC(C)C(=O)OCC(=O)[C@@]12O[C@H](C3CCCCC3)O[C@@H]1C[C@H]1[C@@H]3CCC4=CC(=O)C=C[C@]4(C)[C@H]3[C@@H](O)C[C@@]12C,7.25
11,CCCCCCOc1nsnc1C1=CCCN(C)C1,21.1
12,OC[C@H]1O[C@H](O[C@H]2O[C@H](CO)[C@@H](O)[C@H](O)[C@H]2O)[C@H](O)[C@@H](O)[C@@H]1O,-9.27
13,CC1=CC(=C(c2ccc(N)cc2)c2ccc(N)cc2)C=CC1=N,57.5
14,CSc1ccccc1OCC(O)CNC(C)C (configuration not stated),8.76
15,N#CC[C@@H](C1CCCC1)n1cc(-c2ncnc3[nH]ccc23)cn1,-2.44
16,O=C(O)c1ccccc1Nc1cccc(C(F)(F)F)c1,30.6
17,C[N+](C)(CF)CCO,0.62
18,CNC(=O)c1ccccc1Nc1nc(Nc2ccc3c(c2OC)CCC[C@H](N2CCN(CCO)CC2)C3)ncc1Cl,11.5
19,C[C@@H]([C@H](O)c1ccccc1)N(C)C,-0.94
20,CCOC(=O)c1c(/C(C#N)=C\N)c2ccc(Cl)c(Cl)c2n1C,0.46
21,C(=C\c1ccccc1)/CN1CCN(CCOC(c2ccccc2)c2ccccc2)CC1,-6.12
22,O=C(NCc1ccccc1)c1csc(Nc2ccncn2)n1,44.2
23,O=C1c2cccc(O)c2C(=O)c2c(O)cc(CO)cc21,53.1
